Consider 15 molecules from PubChem BioAssay (NCI).

Among the test systems are T-47D breast; BT-549 breast; MDA-MB-435 melanoma; SW-620 colon; MCF7 breast; HCT-116 colon; HCC-2998 colon; KM12 colon.
Common to all, as to experiment: NCI-60 one-dose screen, 48 h (100 = growth as untreated, 0 = no growth, -100 = all killed)
Common to all, as to details: 10 µM unless noted

Structures are written as SMILES. The panel holds about 83,000 compounds, 20% with a hit somewhere; the sample as a whole holds those more often.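 Cell lines were cultured in 96-well plates, exposed to a single compound concentration, and assessed for percent growth 48 hours later.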 Values without a mark were called inactive. Calls of active or inactive are those of the source. How the source made its calls: active means growth percent below 10; inactive means the rest.

For `CC(O)c1cnc(/C=C2\SC(=S)N(Cc3ccccc3)C2=O)s1` (stereo not given), the growth in the test with T-47D breast was 41.7%; in the test with BT-549 breast, 86.9%; in the test on MDA-MB-435 melanoma, 25.3%; with SW-620 colon, 39.7%; with MCF7 breast, 27.4%; with HCT-116 colon it was 20.2%. Further, the growth in the test with HCC-2998 colon was 107%; in the test on KM12 colon, 30.3%.

For `CC1=C(Nc2ccc(N3CCN(C)CC3)cc2)C(=O)c2cncnc2C1=O`, the growth was -44.2% (active) in the test with T-47D breast; 101% in the test with BT-549 breast; -83.7% (active) in the test on MDA-MB-435 melanoma; 75.8% in the test on SW-620 colon; 61.9% with MCF7 breast; 6.39% (active) with HCT-116 colon. Moreover, the growth in the test with HCC-2998 colon was 126%; with KM12 colon, 91.2%.

`N#Cc1nc(-c2ccccc2)oc1S(=O)(=O)N1CCOCC1`: the growth with T-47D breast is 65.4%; in the test with BT-549 breast it was 86.6%; in the test on MDA-MB-435 melanoma it was 89.4%; in the test with SW-620 colon it was 56.6%; with MCF7 breast, 32.5%; with HCT-116 colon it was 19.9%. The figures for the growth with HCC-2998 colon and in the test on KM12 colon were 104% and 97.8%, respectively.

`CCN(CC)CCSc1nc(-c2ccccc2)c(C#N)c(=O)[nH]1`: the growth with T-47D breast was 93.8%; with BT-549 breast, 94.9%; with MDA-MB-435 melanoma, 103%; in the test with SW-620 colon, 94.4%; in the test with MCF7 breast it was 104%; in the test on HCT-116 colon, 105%. The growth was -6.88% (active) in the test with HCC-2998 colon and 118% in the test with KM12 colon.

As to `Brc1c2c(c(Br)c3ccccc13)CCCC2`, the growth in the test on T-47D breast is 84.4%; with BT-549 breast, 112%; in the test on MDA-MB-435 melanoma, 111%; with SW-620 colon, 103%; in the test with MCF7 breast, 96%; in the test on HCT-116 colon, 91.4%. Besides, the growth was 110% in the test with HCC-2998 colon and 102% in the test with KM12 colon.

`COc1ccc(NC(=O)c2sc3nc(C)c(C(=O)/C=C/c4cccc(OC)c4)cc3c2N)cc1`: the growth in the test with T-47D breast was 49.5%; with BT-549 breast, 56.3%; in the test with MDA-MB-435 melanoma, 13.6%; in the test on SW-620 colon it was 0.0421% (active); in the test with MCF7 breast, 14.3%; in the test on HCT-116 colon, 22.8%. Also, the results for the growth with HCC-2998 colon and with KM12 colon were 23.8% and 25.7%, respectively.

On to `O=C1Nc2ccc(Br)cc2/C1=N/c1n[nH]c(=S)s1`, for which the growth was 94.6% in the test with T-47D breast; 121% with BT-549 breast; 101% in the test on MDA-MB-435 melanoma; 97.1% in the test with SW-620 colon; 91.7% with MCF7 breast; 103% in the test on HCT-116 colon. The results for the growth in the test with HCC-2998 colon and with KM12 colon were 97.5% and 95.5%, respectively.

Take `COc1cc2oc(-c3cccc(NC(=O)c4cccc(Br)c4)c3)cc(=O)c2c(OC)c1OC`: the growth in the test on T-47D breast was 27.7%; in the test on BT-549 breast, 50.2%; in the test on MDA-MB-435 melanoma it was 57.4%; in the test on SW-620 colon it was 65.1%; in the test with MCF7 breast, 54.8%; with HCT-116 colon, 40.2%. The growth in the test on HCC-2998 colon is 57.8%; with KM12 colon it was 40.4%.

With `COc1ccc(-c2cn(-c3cc(OC)c(OC)c(OC)c3)c(=O)n2C(C)=O)cc1`, the growth in the test with T-47D breast was 73.9%; in the test with BT-549 breast, 83.5%; in the test with MDA-MB-435 melanoma, 79.4%; in the test on SW-620 colon, 96.2%; in the test with MCF7 breast, 89%; in the test with HCT-116 colon, 85%. Besides, the growth in the test on HCC-2998 colon was 84.3%; in the test with KM12 colon, 93.3%.

For the molecule `O=C(O)CCCN1C(=O)/C(=C/C(Cl)=C/c2ccccc2)SC1=S`, the growth in the test with T-47D breast was 45.3%; in the test with BT-549 breast, 7.71% (active); in the test with MDA-MB-435 melanoma, -14.9% (active); in the test with SW-620 colon, 7.33% (active); with MCF7 breast, 14.2%; in the test on HCT-116 colon, -54.2% (active). The figures for the growth with HCC-2998 colon and with KM12 colon were 5.79% (active) and 13.6%, respectively.

On to `C/C(=N/O)c1ccc(F)cc1`, for which the growth with T-47D breast was 91.4%; in the test with BT-549 breast, 88.2%; in the test with MDA-MB-435 melanoma, 112%; in the test on SW-620 colon, 48.6%; with MCF7 breast, 54.3%; with HCT-116 colon, 51.9%. For the same molecule, the growth with HCC-2998 colon was 130%; with KM12 colon it was 106%.

Consider `C#CCOc1cccc(Nc2ncnc3c(NC(=O)C=C)cccc23)c1`, for which the growth in the test with T-47D breast was 4.83% (active); in the test with BT-549 breast, 8.49% (active); in the test on MDA-MB-435 melanoma it was 2.2% (active); in the test on SW-620 colon, 15.2%; with MCF7 breast it was 16.4%; in the test on HCT-116 colon, 6.27% (active). In addition, the figures for the growth in the test on HCC-2998 colon and with KM12 colon were 79% and 9.96% (active), respectively.

For the molecule `O=C1c2ccc3c4ccc5c6c(ccc(c7ccc(c2c37)C(=O)N1CCC[P+](c1ccccc1)(c1ccccc1)c1ccccc1)c64)C(=O)N(CCC[P+](c1ccccc1)(c1ccccc1)c1ccccc1)C5=O`, the growth is 41.1% with T-47D breast; 74% with BT-549 breast; 0.931% (active) in the test on MDA-MB-435 melanoma; 24.5% with SW-620 colon; 37.1% with MCF7 breast; 46% in the test on HCT-116 colon. In addition, the growth was 25.5% with HCC-2998 colon and 10.5% with KM12 colon.

Regarding `O=Cc1ccc([N+](=O)[O-])s1`, the growth in the test on T-47D breast is 82.8%; in the test on BT-549 breast, 102%; with MDA-MB-435 melanoma it was 110%; in the test with SW-620 colon, 62.5%; in the test with MCF7 breast it was 47%; in the test on HCT-116 colon, 46.4%. For the same molecule, the growth is 100% in the test with HCC-2998 colon and 102% in the test with KM12 colon.

Turning to `CN(C)CCNC(=O)c1cccc(-c2cnc3ccc(-c4ccc5c(c4)OCO5)nn23)c1`, the growth with T-47D breast was 75.2%; with BT-549 breast, 80.7%; in the test with MDA-MB-435 melanoma, 86%; with SW-620 colon it was 52.8%; in the test on MCF7 breast it was 27.1%; in the test with HCT-116 colon, 5.58% (active). Further, the growth is 77.3% in the test on HCC-2998 colon and 17.6% with KM12 colon.
